Reference: PubChem BioAssay AID463173 (ICCB-Longwood Screening Facility, Harvard Medical School, 2010)
Hit rate of the full screen: of about 52,000 compounds, about 4,300 (8.3%) were called active. Shown is part of a subset that was picked to be rich in actives. Unmarked numbers belong to inactive results. Cut-off read from the data, not from the text of the source: active = survival mostly below about 52% (no sharp cut-off); inactive = mostly above about 56%.

Tested on: DeltatarO mutant
Assay: S. aureus survival, RN4220 and DeltatarO strains – OD600, teichoic acid synthesis inhibitors, primary screen (AID 463173)
Settings: S. aureus RN4220 wild type/DeltatarO growth, OD600, 18 h, active compounds read low, screened at 18.75 µg/mL (by protocol)

Row | Structure (SMILES) | survival
1 | Cc1cc(C)cc(S(=O)(=O)Nc2cccc(-c3ccc(N4CCOCC4)nn3)c2)c1 | 86%
2 | Cc1cc(Br)ccc1NC(=O)C(Cc1ccccc1)NS(=O)(=O)c1ccc(Br)s1 (stereo unspecified) | 114%
3 | CCOc1ccccc1Oc1ncnc2c1oc1ccccc12 | 83%
4 | Cc1ccccc1N1CCN(S(=O)(=O)c2nnc(NC(=O)c3ccc(C(C)C)cc3)s2)CC1 | 38% (active)
5 | Cc1cc(C)c(C#N)c(N2CCN(c3cccc(C)c3C)CC2)n1 | 106%
6 | Cn1ccc2cc(S(=O)(=O)N3CCCN(C(=O)Nc4ccccc4Br)CC3)ccc21 | 67%
7 | COc1cc(-c2noc(-c3ccc(NCc4ccco4)c([N+](=O)[O-])c3)n2)cc(OC)c1OC | 49% (active)
8 | CC(=O)Nc1ccc(S(=O)(=O)N2CCN(Cc3ccccc3Cl)CC2)cc1 | 62% (active)
9 | COc1ccc(Cl)cc1S(=O)(=O)Nc1cccc(-c2ccc(N3CCOCC3)nn2)c1 | 97%
10 | CC(=O)c1cccc(Nc2ncnc3c2cnn3C)c1 | 67%
11 | CCCCSc1ncnc2c1sc1nc(N3CCOCC3)c3c(c12)CCCC3 | 77%
12 | CC(CCc1ccccc1)NC(=O)Cn1ncc2c3ccccc3n(Cc3ccccc3)c2c1=O (stereo unspecified) | 81%
13 | COc1cc2c(cc1NC(=O)C(C)Oc1ccc(Cl)cc1Cl)oc1ccccc12 (stereo unspecified) | 38% (active)
14 | CCc1ccc(CNC(=O)c2sc3ncccc3c2-n2c(C)ccc2C)cc1 | 0% (active)
15 | Cc1ccc(-n2ncc3c(N(C)C)ncnc32)cc1Cl | 94%
16 | COc1cc(/C=C(\C#N)C(=O)NCC2CCCO2)ccc1O (stereo unspecified) | 83%
17 | O=C(c1ccccc1)n1nc(-c2ccco2)nc1NCc1ccccc1Cl | 103%
18 | O=C(Nc1ccccc1C(=O)OCc1cc(=O)n2c3c(sc2n1)CCCC3)c1ccccc1 | 107%
19 | CCOC(=O)c1cc(C)n(CC2CCC(C(=O)Nc3ccc(Cl)cc3)CC2)c1C (stereo unspecified) | 46% (active)
20 | COc1ccc(NS(=O)(=O)c2cc(-c3onc(C)c3C)ccc2C)c(OC)c1 | 89%
21 | N#Cc1cn(-c2ccccc2)nc1-c1cccnc1 | 73%
22 | Cc1ccc(CCNC(=O)Cn2ncc3c([nH]c4ccc(C)cc43)c2=O)cc1 | 119%
23 | Cc1cccc(NC(=O)CN2C(=O)c3ccccc3Sc3ncccc32)c1C | 90%

Row | Structure (SMILES) | survival
24 | COC(=O)c1ccc(C(=O)OC)c(NC(C)=O)c1 | 73%
25 | Cc1c(Cl)cccc1NC(=O)CSc1nc(=O)[nH]c2c1CCC2 | 93%
26 | Cc1ccc2sc(N(Cc3cccnc3)C(=O)CCS(=O)(=O)c3ccccc3)nc2c1C | 6% (active)
27 | O=C(NCc1ccccc1)c1ccc2c(c1)CCN2S(=O)(=O)c1ccc(Cl)cc1 | 73%
28 | O=C(CN1C(=O)COc2ccc(S(=O)(=O)N3CCCCCC3)cc21)N1CCN(c2ccc(F)cc2)CC1 | 67%
29 | Cc1ccccc1-c1nc(SCC(=O)NCc2ccco2)c2c(=O)n(C)c(=O)n(C)c2n1 | 71%
30 | COc1ccc(S(=O)(=O)NCCc2sc(C)nc2C)cc1F | 88%
31 | Cc1c(Cl)cccc1-n1ncc(C(=O)N2CCN(c3ncccn3)CC2)c1C1CCN(C(=O)OC(C)(C)C)CC1 | 102%
32 | CCCc1cc(N2CCN(c3ccccc3F)CC2)n2cnnc2n1 | 75%
33 | COc1ccc(S(=O)(=O)c2nnn(-c3cccc(Cl)c3)c2N)cc1 | 56%
34 | Cc1ccc(NC(=O)CSc2nncn2C)c(C)c1 | 75%
35 | CCc1cccc(NC(=O)CSc2nc3ccccc3nc2N2CCCCC2)c1 | -6% (active)
36 | COc1ccccc1NC(=O)c1nc(SCc2ccc(F)cc2)ncc1Cl | 77%
37 | CCCN(C(=O)c1cc2c(=O)oc3ccccc3c2s1)c1cccc(Cl)c1 | 47%
38 | CCOCCCn1c(SCC(=O)Nc2ccc(OC)cc2OC)nc2ccccc2c1=O | 89%
39 | COCCCNC(=O)c1ccc(-n2c(-c3ccccc3)cc3c2CCCC3)cc1 | 70%
40 | CC(C)NC(=O)CSc1nc2ccccc2c(=O)n1Cc1ccc(C(=O)NC(C)C)cc1 | 105%
41 | Brc1ccc(-c2nc3ccccn3c2Nc2ccc3c(c2)OCCO3)o1 | 85%
42 | Cc1ccc(CN2c3ccccc3-c3nc(SCC(=O)NCCc4ccccc4)ncc3S2(=O)=O)cc1 | 55%
43 | N#Cc1nc2c(nc1C#N)-c1ccccc1C2=O | 19% (active)
44 | COc1ccccc1CNC(=O)Cn1ncc2c(=O)oc3ccc(C)cc3c21 | 78%
45 | CCOc1ccccc1C(=O)Oc1c(Sc2ccccc2)c(C)nn1C(C)(C)C | 91%
46 | O=C(Nc1cccc(C(=O)OCc2cc(=O)n3c4c(sc3n2)CCCC4)c1)c1ccccc1 | 102%

Row | Structure (SMILES) | survival
47 | O=C(CCS(=O)(=O)c1ccc(Br)s1)Nc1c(F)cccc1F | 128%
48 | CC(C)c1ccc(Nc2cc(C(=O)NCCc3ccccc3)c3ccccc3n2)cc1 | 81%
49 | Cc1ccc(N(CC(C)C)S(=O)(=O)c2nnc(NC(=O)C(C)C)s2)cc1 | 72%
50 | Cc1nc2c(C(=O)NCc3ccccc3)c[nH]n2c(=O)c1Cc1ccccc1Cl | 49%
51 | CCOC(=O)c1[nH]c2c(c1Cc1ccccc1)C(=O)CC(c1ccc(Cl)cc1)C2 (stereo unspecified) | 92%
52 | COC(=O)c1c(N)n(-c2cc(Cl)cc(Cl)c2)c2nc3ccccc3nc12 | 44% (active)
53 | Cc1cccc(CSc2nc3cc(C(=O)NC4CCCC4)ccc3c(=O)n2Cc2ccccc2)c1 | 69%
54 | Cc1cccc(CC(=O)Nc2c(C(=O)Nc3cccc(F)c3)oc3ccccc23)c1 | 57%
55 | Cc1ccc(-c2cc(C(=O)Oc3ccccc3)c3cccc(C)c3n2)cc1 | 50%
56 | Cn1c(=O)c(=O)n(C)c2cc(N3CCCC3)c(NC(=O)c3ccccc3Cl)cc21 | 90%
57 | Cc1cc(OC(=O)c2cc(-c3ccc4c(c3)OCCO4)on2)ccc1Cl | -1% (active)
58 | CCOc1cccc(C(=O)Nc2nnc(S(=O)(=O)N(C)c3ccc(C)cc3)s2)c1 | 75%
59 | CC(=O)c1ccc(S(=O)(=O)Nc2cccc(-c3ccc(N4CCCC4)nn3)c2)cc1 | 89%
60 | CCOC(=O)c1cc2c(=O)n3ccccc3nc2n(CC(C)C)c1=NC(=O)C(C)(C)Oc1ccc(Cl)cc1 | 31% (active)
61 | COc1ccc2c(c1)c1c(c(=O)n(Cc3ccccc3)c(=O)n1CC(=O)Nc1ccc(C)cc1C)n2C | -2% (active)
62 | COc1ccccc1NC(=O)CSc1oc(-c2cccs2)nc1S(=O)(=O)c1ccc(Br)cc1 | 68%
63 | O=C(NC1CCCCC1)C(c1ccc(O)c(O)c1)N(C(=O)Cn1nnc2ccccc21)C1CCCCC1 (stereo unspecified) | 99%
64 | Cc1ccc(CNc2nc(-c3ccco3)nn2S(=O)(=O)c2ccc3ccccc3c2)cc1 | 115%
65 | CCn1c(=O)cc(SCC(=O)NCCc2cc(OC)ccc2OC)c2ccccc21 | 61%
66 | CC(C)(C)c1ccc(C(=O)NCC(c2cccs2)S(=O)(=O)c2ccc(F)cc2)cc1 (stereo unspecified) | 90%
67 | Cc1c(C#N)c2ccccc2n1CC(=O)NC1CCCCCC1 | 72%
68 | COc1ccc(-c2cn3c(c2C)-c2ccc(C)n2CC3)cc1 | 91%
69 | CC(=O)Nc1nonc1-c1nnc(SCC(=O)Nc2c(C)cccc2C)n1-c1ccccc1 | 56%

Row | Structure (SMILES) | survival
70 | CCOc1ccc(-c2c(C)nn3c(C)c(C(=O)Nc4ccccc4C(=O)OC)cnc23)cc1OCC | -4% (active)
71 | Cc1ccc(Cl)cc1N1CCN(C(=O)c2cc3c(=O)n(C)c4ccccc4c3s2)CC1 | 56%
72 | CCC(C(=O)N1CCN(c2ccccn2)CC1)c1ccccc1 (stereo unspecified) | 75%
73 | Cc1ccc2c(c1)C(c1ccccc1)N(C(=O)COc1ccc(Cl)cc1Cl)CC(=O)N2 (stereo unspecified) | 49% (active)
74 | CCn1cc(C(=O)N2CCN(c3cc(Cl)ccc3C)CC2)c2cc(OC)c(OC)cc2c1=O | 64%
75 | O=C(NCc1ccc(Cl)cc1)c1cnc2sc(N3CCCC3)nn2c1=O | 72%
76 | COc1cccc(NC(=O)C(Cc2ccccc2)N2Cc3ccccc3C2=O)c1 (stereo unspecified) | 66%
77 | CC1N=C2c3ccccc3N=C(SCC(=O)NCCc3ccc(Cl)cc3)N2C1=O (stereo unspecified) | 80%
78 | Cc1ccc(NC(=O)c2sc3nc(-c4cc5ccccc5oc4=O)[nH]c(=O)c3c2C)c(C)c1 | 39% (active)
79 | COc1ccccc1NC(=O)c1oc2ccccc2c1NC(=O)c1c(F)cccc1F | 51%
80 | Cc1nc2ccccc2c2nc(N)nn12 | 85%
81 | Cc1ccccc1CN1c2ccccc2-c2nc(SCC(=O)NCc3ccccc3)ncc2S1(=O)=O | 20% (active)
82 | CC(C)c1ccc(Nc2c(-c3ccco3)nc3ccccn23)cc1 | 42%
83 | Cc1ccc(Cl)cc1NC(=O)COCc1cc(-c2ccco2)on1 | 83%
84 | Cc1cccc(-c2nc(CSCC(=O)N3CCN(c4cccc(C)c4C)CC3)c(C)o2)c1 | 8% (active)
85 | COc1cccc(C(=O)Nc2ccccc2C(=O)OCc2cc(=O)n3nc(C4CC4)sc3n2)c1 | 65%
86 | Cc1ccc(OCc2ccc(-c3nc(C#N)c(NCc4cccnc4)o3)o2)cc1 | 51%
87 | O=C(O)CSc1nc2ccccc2nc1N1CCCCC1 | 56%
88 | CC(=O)Nc1ccccc1-c1nc2ccccc2n(CC(=O)Nc2ccc(C)c(Cl)c2)c1=O | 101%
89 | CCOC(=O)c1c(C)oc2ccc(N(C(C)=O)S(=O)(=O)c3c(C)cc(C)cc3C)cc12 | 168%
90 | Cc1cccc(NC(=O)CCCn2c(C)c3cnn(-c4ccccc4)c(=O)c3c2C)c1C | 71%
91 | CCN(C(=O)c1cc2cc3ccc(OC)cc3nc2o1)c1cccc(C)c1 | 6% (active)
